An excerpt weighted towards active compounds, which were near 2.8% of everything screened.
Pol kappa inh-1 = qHTS for Inhibitors of Polymerase Kappa; DNA polymerase kappa (Homo sapiens), Q9UBT6; purified Pol kappa, fluorescent DNA synthesis assay, 10 min; Potency, µM (highest dose often 107 µM), hits mostly inhibitors; hit rate 0.53% among 400,000; AID 588579, 2011
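10 nM Pol kappa was preincubated with compounds for 15 min at room temperature. Reaction started with 50 nM (final) substrate. Fluorescence read kinetically at 0 and 10 min.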
WRN inhibitor = qHTS for Inhibitors of WRN Helicase | WRN helicase unwinding, fluorescent forked duplex, kinetic | Bifunctional 3'-5' exonuclease/ATP-dependent helicase WRN (Homo sapiens), Q14191 | hit rate 0.46% among 360,000 | Potency, µM (doses to about 114 µM), hits mostly inhibitors; further: nearly all actives have a fitted effect of over 55% in size
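Enzyme (20 nM final) and test compound sit together 15 min at room temperature before substrate addition. Substrate is a single-forked duplex oligonucleotide (100 nM) labelled with fluorophore and quencher, with 2 mM ATP; helicase unwinding raises red fluorescence, read kinetically.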
Pol iota inh = qHTS for Inhibitors of Polymerase Iota; DNA polymerase iota (Homo sapiens), Q9UNA4; Pol iota fluorescent replication assay, 10 min; Potency, µM (series often up to 115 µM), most hits filed as inhibitors; hit rate 1% among 390,000; AID 588590, 2011
Target sequence (Q9UNA4 whole entry, looked up): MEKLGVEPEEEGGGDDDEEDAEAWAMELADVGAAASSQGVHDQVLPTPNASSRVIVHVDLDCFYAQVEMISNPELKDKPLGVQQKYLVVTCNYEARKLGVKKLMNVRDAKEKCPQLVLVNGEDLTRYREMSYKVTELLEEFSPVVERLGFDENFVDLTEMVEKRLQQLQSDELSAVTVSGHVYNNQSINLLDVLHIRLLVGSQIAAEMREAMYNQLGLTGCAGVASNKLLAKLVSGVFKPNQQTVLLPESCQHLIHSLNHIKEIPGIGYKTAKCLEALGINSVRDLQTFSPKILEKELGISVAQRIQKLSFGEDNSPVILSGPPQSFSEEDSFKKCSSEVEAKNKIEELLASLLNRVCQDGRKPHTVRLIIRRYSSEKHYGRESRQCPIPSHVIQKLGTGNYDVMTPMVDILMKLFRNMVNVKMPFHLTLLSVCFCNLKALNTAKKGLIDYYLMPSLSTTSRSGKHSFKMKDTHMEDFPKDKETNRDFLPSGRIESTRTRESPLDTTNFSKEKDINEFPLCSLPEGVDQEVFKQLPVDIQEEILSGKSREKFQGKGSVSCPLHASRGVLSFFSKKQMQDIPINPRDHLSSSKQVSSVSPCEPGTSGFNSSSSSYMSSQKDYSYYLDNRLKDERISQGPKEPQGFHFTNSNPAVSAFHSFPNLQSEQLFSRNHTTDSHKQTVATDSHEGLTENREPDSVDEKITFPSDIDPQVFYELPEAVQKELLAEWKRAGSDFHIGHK
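Fluorescent replication assay read twice, at 0 min and 10 min after adding 50 nM (final) substrate. Enzyme (10 nM) and compounds were first incubated 15 min at room temperature; enzyme-free buffer wells were negative controls.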
PI5P4Ka inh = qHTS for Inhibitors of phosphatidylinositol 5-phosphate 4-kinase (PI5P4K); Phosphatidylinositol 5-phosphate 4-kinase type-2 alpha (Homo sapiens), P48426; PI5P4Kalpha enzyme, ADP-Glo luminescence, 60 min; stronger effect = lower value; max response, %; hit rate 1.2% among 330,000; active means max response of -50% or lower; inconclusive means between -30% and -50%; inactive means -30% or higher; further: value at the top dose of about 77 µM
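Human PI5P4Kalpha with substrate in 0.038 M HEPES pH 7.4, 0.28 mM EGTA, 0.1% CHAPS, 5% DMSO; reaction started with 5 microM ATP (final), 60 min at room temperature. ADP formed read by ADP-Glo luminescence.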
POLB inh = qHTS Assay for Inhibitors of DNA Polymerase Beta | Pol beta primer extension/strand displacement, fluorescence kinetic | Potency, µM (series often up to 114 µM), actives largely listed as inhibitors | hit rate 1.3% among 340,000
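Pol beta (10 nM) and compounds were preincubated 15 min at room temperature, then 50 nM substrate (final) started primer extension/strand displacement. Reads were taken at 0 and 10 min; concentration-response data were fitted to a four-parameter Hill equation.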
Pol eta inh-1 = qHTS for Inhibitors of Polymerase Eta | Potency, µM (series often up to 114 µM), usual class: inhibitors | DNA polymerase eta (Homo sapiens), Q9Y253 | recombinant Pol eta, fluorescent DNA replication assay | hit rate 1.2% among 390,000 | AID 588591, 2011
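Pol eta at 10 nM preincubated with compounds 15 min at room temperature; reaction started with fluorescent substrate (50 nM final) and read kinetically at 0 and 10 min.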
Pol kappa inh-2 = qHTS for Inhibitors of Polymerase Kappa: Confirmatory Assay for Cherry-picked Compounds. shares compounds with Pol eta inh-1. purified Pol-kappa, fluorescent strand-displacement substrate. Potency, µM, actives largely listed as inhibitors. hit rate 76% among 920. AID 720501, 2013
Pol eta inh-2 = qHTS for Inhibitors of Polymerase Eta: Confirmatory Assay for Cherry-picked Compounds; shares compounds with Pol eta inh-1; Pol eta primer extension, TAMRA/BHQ fluorescence, 10 min; Potency, µM, hits mostly inhibitors; hit rate 64% among 2,600
A number is an active result; . = inactive; ? = inconclusive; / = not tested or not shown; [ ] = dose if it differs, or a comment. Unless noted, the call rests on the fitted dose curve; in most records, active means well fitted curve in the direction sought with a large enough effect; inconclusive means small, poorly fitted or top-dose-only effect, or another doubt; inactive means no such curve, though single readings can be large; an effect the other way counts as inactive or inconclusive.

SMILES	Pol kappa inh-1	WRN inhibitor	Pol iota inh	PI5P4Ka inh	POLB inh	Pol eta inh-1	Pol eta inh-2	others
CCOC(=O)C1(C)CCCCCN1C(=O)c1ccc(OC)c(C(F)(F)F)c1 (stereo unspecified)	/	.	/	.	/	/	/
Cc1ccc(-n2[nH]c(C)c(/C=N/Nc3ccc([N+](=O)[O-])cc3[N+](=O)[O-])c2=O)cc1C	.	?	?	?	.	20µM	?
CC1(C)CC(=O)C2=C(C1)NC(Nc1nc3ccccc3o1)=NC2c1ccccn1 (stereo unspecified)	.	.	.	.	.	.	/
O=C(O)CN1C(=O)/C(=C/c2ccc(SCc3ccccc3)o2)SC1=S	79.4µM	?	?	?	3.55µM	17.8µM	75.7
N#C/C(=C(/O)CN1CCCCC1)c1nc(-c2ccc(Cl)cc2)cs1	.	.	.	/	.	.	/
Cc1ccc(-n2c(SCC(=O)Nc3ccc4c5c(cccc35)CC4)nc(O)c(C)c2=O)cc1	.	.	.	.	.	.	/
COc1cccc(OC)c1-c1cc(CCCc2cc(-c3c(OC)cccc3OC)nc3ccccc23)c2ccccc2n1	.	/	?	/	/	/	/
O=C(O)c1cc(S(=O)(=O)N2CCN(S(=O)(=O)c3ccc4ccccc4c3)CC2)ccc1Br	.	.[11.6 µM]	?	.	/	18µM	48	Pol kappa inh-2=17
Cc1cc(NC(=O)CCC(=O)N(c2ccccc2)C(C(=O)NC2CCCC2)c2ccccc2F)no1 (stereo unspecified)	.	.	.	.	.	.	/
CCOC(=O)CSC1=NC(=O)CS1	.	.	?	/	.	.	/
O=C(Oc1ccccc1F)c1ccc2c(=O)n3c(nc2c1)CCC3	.	.	?	.	/	?	67
Cc1ccc(NC(=O)CSc2nc(-c3ccco3)nc3cc(=O)[nH]n23)c(Cl)c1	?	.[11.6 µM]	39.8µM	?	50.1µM	44.7µM	47.8
CC1CN(Cc2nc3c(c(=O)n(C)c(=O)n3C)n2CCc2ccccc2)CC(C)O1 (stereo unspecified)	.	.	.	.	/	.	/
COc1ccc(N2CC(O)=C(c3nc(-c4ccc(Br)cc4)cs3)C2=N)cc1	.	.	.	.	.	.	/
C=CC1=C(C(=O)O)N2C(=O)C(NC(=O)Cc3ccccc3)C2SC1 (stereo unspecified)	79µM	?	13µM	/	?	22µM	67
O=C(Nc1cccnc1Cl)c1ccc(=O)oc1	45µM	?	22µM	?	13µM	20µM	?
COc1nc(Cl)cn(-c2ccc(C)cc2)c1=O	.	.	.	.	.	.	/
COCc1cc(C)n(CC(=O)N/N=C/c2ccc(-c3ccc(Cl)c(C(=O)O)c3)o2)c(=O)c1C#N	?	?	22.4µM	?	20µM	10µM	42.6
CCSC1=NSC2=NC(=O)/C(=C\c3coc4ccccc4c3=O)C(=N)N12	.	?	?	-59	28µM	20µM	/	Pol kappa inh-2=?
Cc1cc(C2(c3ccc(O)c(C)c3)OC(=O)c3ccccc32)ccc1O	.	.	?	?	35.5µM	?	?
C=CCN(CC=C)S(=O)(=O)c1ncn[nH]1	?	.	?	.	?	8.9µM	?
Cc1ccc(CCNS(=O)(=O)c2c(C)nc3sc(C)c(C)n3c2=O)cc1	.	/	.	/	.	.	/
C[C@H](NC(=O)[C@@H](Cc1c[nH]c2ccccc12)NC(=O)[C@@H](N)Cc1cnc[nH]1)C(=O)N[C@@H](Cc1c[nH]c2ccccc12)C(=O)N[C@H](Cc1ccccc1)C(=O)N[C@@H](CCCCN)C(N)=O	.	/	/	/	/	/	/
CNC(=O)c1cc(Oc2ccc(NC(=O)Nc3ccc(Cl)c(C(F)(F)F)c3)cc2)ccn1	.	.	?	.	/	.	/
CC(C)(C)c1ccc(C(=O)N/C(=C\c2ccco2)C(=O)O)cc1	.	.	.	.	?	.	/

Compound activity: PubChem, National Center for Advancing Translational Sciences (NCATS)
